{"source": "PubChem BioAssay (NCATS)", "note": "A number with no mark means an inactive call. Results filed as inconclusive are left out. The source made the active and inactive calls. Unless noted, calls come from the whole dose curve; as a rule, active = well fitted curve in the direction sought with a large enough effect; inconclusive = small, poorly fitted or top-dose-only effect, or another doubt; inactive = no such curve, though single readings can be large; an effect the other way counts as inactive or inconclusive.", "data": [{"target": "Cytochrome P450 3A4 (Homo sapiens) (UniProt P08684)", "sequence (P08684 whole entry, looked up)": "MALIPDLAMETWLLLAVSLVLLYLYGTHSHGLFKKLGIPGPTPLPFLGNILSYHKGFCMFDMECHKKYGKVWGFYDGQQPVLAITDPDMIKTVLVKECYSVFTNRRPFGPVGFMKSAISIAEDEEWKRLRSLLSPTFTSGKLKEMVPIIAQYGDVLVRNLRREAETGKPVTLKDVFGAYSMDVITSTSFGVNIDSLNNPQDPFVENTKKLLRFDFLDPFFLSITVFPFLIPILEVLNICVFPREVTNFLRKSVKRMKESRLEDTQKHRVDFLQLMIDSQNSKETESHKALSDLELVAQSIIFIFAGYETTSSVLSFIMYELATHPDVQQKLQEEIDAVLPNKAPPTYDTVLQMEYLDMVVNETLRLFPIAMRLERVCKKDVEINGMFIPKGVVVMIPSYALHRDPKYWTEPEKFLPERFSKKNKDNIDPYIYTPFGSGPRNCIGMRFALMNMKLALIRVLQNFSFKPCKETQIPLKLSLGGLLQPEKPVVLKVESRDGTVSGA", "experiment": "qHTS Assay for Activators of Cytochrome P450 3A4 (AID 885); note: nearly all actives have a fitted effect of over 65% in size", "settings": "recombinant CYP3A4, Luciferin-PPXE luminescence, 60 min; series mostly up to 57.1 µM; activity change, positive = activation: at the top concentration", "summary_of_the_method": "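Steps: enzyme/substrate mix dispensed; compound added, 10 min RT; NADPH regeneration solution added, 60 min RT; luciferin detection buffer stops reaction; 20 min later luminescence measured.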", "units": {"activity change, positive = activation": "%"}, "values": [{"compound": "CC(N)=NCc1cccc(CN)c1", "activity change, positive = activation": -38.5}, {"compound": "NCCCCCCNS(=O)(=O)c1cccc2c(Cl)cccc12", "Potency": "inactive"}, {"compound": "Cn1cnc2c(NC3CCCC3)ncnc21", "activity change, positive = activation": -45.4}]}, {"tested_on": "not listed separately", "experiment": "qHTS Assay for Identification of Small Molecule Agonists for Thrombopoietin (TPO) Signaling Pathway (AID 917); note: % is set by controls: 0 for no effect and ±100 for the full control effect", "settings": "TPO signaling pathway reporter cells, agonist qHTS, stimulated with TPO at its EC50; series mostly up to 38.5 µM; activity, positive = activation: at the top concentration", "summary_of_the_method": "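We measured Glycoprotein IIb promoter–luciferase output in IL-3-starved Ba/F3 murine cells expressing the human TPO receptor after 24 hrs at 37 C with compounds and 26 pM TPO.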", "units": {"activity, positive = activation": "%"}, "values": [{"compound": "CC(N)=NCc1cccc(CN)c1", "activity, positive = activation": 6.59}, {"compound": "O=C(O)c1cc(=O)c2ccc(Cl)cc2[nH]1", "activity, positive = activation": 10.3}, {"compound": "CCCn1c(=O)c2[nH]c(-c3ccc(OCC(=O)Nc4ccc(C#N)cc4)cc3)nc2n(CCC)c1=O", "activity, positive = activation": -14.3}, {"compound": "CN(C)CCCCSC(=N)N", "activity, positive = activation": -19.3}]}, {"target": "Muscarinic acetylcholine receptor M1 (Rattus norvegicus) (UniProt P08482)", "sequence (P08482 whole entry, looked up)": "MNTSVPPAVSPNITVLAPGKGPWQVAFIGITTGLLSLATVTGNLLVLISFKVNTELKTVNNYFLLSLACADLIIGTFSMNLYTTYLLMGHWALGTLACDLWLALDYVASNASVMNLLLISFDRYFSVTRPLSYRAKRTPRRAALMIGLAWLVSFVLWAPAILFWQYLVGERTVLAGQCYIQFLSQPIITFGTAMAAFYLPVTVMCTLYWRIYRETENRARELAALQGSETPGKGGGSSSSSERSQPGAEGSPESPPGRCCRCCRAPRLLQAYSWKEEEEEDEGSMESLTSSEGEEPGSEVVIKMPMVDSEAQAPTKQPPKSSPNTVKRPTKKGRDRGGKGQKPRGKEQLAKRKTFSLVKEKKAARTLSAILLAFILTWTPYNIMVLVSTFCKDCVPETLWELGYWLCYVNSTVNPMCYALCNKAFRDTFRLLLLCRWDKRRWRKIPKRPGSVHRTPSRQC", "experiment": "qHTS Assay for Antagonists of Acetylcholine Muscarinic M1 Receptor: Measurement of IP-One Response (AID 944); note: nearly all actives have a fitted effect of over 75% in size", "settings": "CHO-M1 cells, IP-One HTRF, antagonist mode; series mostly up to 46.1 µM; activity change, negative = inhibition: at the top concentration", "summary_of_the_method": "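Steps: plate transfected CHO-M1 cells overnight; add test compound, 10 min; add carbachol (200 nM, EC80) in stimulation buffer with LiCl; incubate 30 min; add labelled IP1 tracer and anti-IP1 antibody in lysis buffer; read HTRF after 10 min.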", "units": {"activity change, negative = inhibition": "%"}, "values": [{"compound": "CC(N)=NCc1cccc(CN)c1", "activity change, negative = inhibition": -41.4}, {"compound": "O=C(O)c1cc(=O)c2ccc(Cl)cc2[nH]1", "activity change, negative = inhibition": -12.8}, {"compound": "CN(C)CCCCSC(=N)N", "activity change, negative = inhibition": -24}, {"compound": "Cn1cnc2c(NC3CCCC3)ncnc21", "activity change, negative = inhibition": -7.12}]}, {"target": "Pyruvate kinase PKM (Homo sapiens) (UniProt P14618)", "sequence (P14618 whole entry, looked up)": "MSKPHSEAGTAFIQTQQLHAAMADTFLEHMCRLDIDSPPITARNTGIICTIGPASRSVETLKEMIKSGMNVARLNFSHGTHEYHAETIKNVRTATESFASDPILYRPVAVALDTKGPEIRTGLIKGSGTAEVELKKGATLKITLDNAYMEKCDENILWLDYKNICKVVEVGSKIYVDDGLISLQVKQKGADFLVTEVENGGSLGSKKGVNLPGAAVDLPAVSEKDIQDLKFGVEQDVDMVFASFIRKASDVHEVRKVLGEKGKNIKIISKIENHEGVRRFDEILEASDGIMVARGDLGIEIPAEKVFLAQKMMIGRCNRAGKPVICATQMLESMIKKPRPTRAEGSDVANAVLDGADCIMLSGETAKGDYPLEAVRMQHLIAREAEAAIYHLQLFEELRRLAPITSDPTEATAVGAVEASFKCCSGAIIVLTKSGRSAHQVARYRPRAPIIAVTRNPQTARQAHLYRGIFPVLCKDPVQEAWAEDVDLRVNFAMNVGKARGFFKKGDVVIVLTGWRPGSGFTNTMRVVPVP", "experiment": "qHTS Assay for Activators of Human Muscle Pyruvate Kinase (AID 954; active = well fitted curve in the direction sought with a large enough effect, not every such curve was filed as active;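 note: 0% = uninhibited enzyme and -100% = no enzyme or full thiadiazolimine inhibition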)", "settings": "purified human muscle pyruvate kinase, luciferase-coupled luminescence, 1 h; series mostly up to 57.5 µM; activity change, negative = inhibition: at the top concentration", "summary_of_the_method": "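Reaction: 0.1 nM purified PKM2 with 0.5 mM phosphoenolpyruvate and 0.1 mM ADP, room temperature, 1 h. Readout: luciferase-based ATP luminescence after stop reagent. Activators judged against a 0.3 nM enzyme column.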", "units": {"activity change, negative = inhibition": "%"}, "values": [{"compound": "CC(N)=NCc1cccc(CN)c1", "activity change, negative = inhibition": -26.9}, {"compound": "O=C(O)c1cc(=O)c2ccc(Cl)cc2[nH]1", "activity change, negative = inhibition": -21.8}, {"compound": "NCCCCCCNS(=O)(=O)c1cccc2c(Cl)cccc12", "activity change, negative = inhibition": 13}, {"compound": "CCCn1c(=O)c2[nH]c(-c3ccc(OCC(=O)Nc4ccc(C#N)cc4)cc3)nc2n(CCC)c1=O", "activity change, negative = inhibition": -8.32}, {"compound": "CN(C)CCCCSC(=N)N", "activity change, negative = inhibition": -27.1}, {"compound": "Cn1cnc2c(NC3CCCC3)ncnc21", "activity change, negative = inhibition": -29.7}, {"compound": "O=C(OCCN1CCCCC1)c1c[nH]c2ccccc12", "activity change, negative = inhibition": -13.7}]}]}
